Results filed as inconclusive are left out. Active and inactive are the calls of the source. Rule for the calls: active = hit-call score of the fitted dose curve at least 0.9, where 1 is the maximum; inconclusive = response in the unintended direction; inactive = score below 0.9.

The source of these data is PubChem BioAssay (EPA / NIEHS).

Sequence of Androgen Receptor/SRC-1 Co-activator, AR (gene 367) (P10275 whole entry, looked up, the tested form may be a part): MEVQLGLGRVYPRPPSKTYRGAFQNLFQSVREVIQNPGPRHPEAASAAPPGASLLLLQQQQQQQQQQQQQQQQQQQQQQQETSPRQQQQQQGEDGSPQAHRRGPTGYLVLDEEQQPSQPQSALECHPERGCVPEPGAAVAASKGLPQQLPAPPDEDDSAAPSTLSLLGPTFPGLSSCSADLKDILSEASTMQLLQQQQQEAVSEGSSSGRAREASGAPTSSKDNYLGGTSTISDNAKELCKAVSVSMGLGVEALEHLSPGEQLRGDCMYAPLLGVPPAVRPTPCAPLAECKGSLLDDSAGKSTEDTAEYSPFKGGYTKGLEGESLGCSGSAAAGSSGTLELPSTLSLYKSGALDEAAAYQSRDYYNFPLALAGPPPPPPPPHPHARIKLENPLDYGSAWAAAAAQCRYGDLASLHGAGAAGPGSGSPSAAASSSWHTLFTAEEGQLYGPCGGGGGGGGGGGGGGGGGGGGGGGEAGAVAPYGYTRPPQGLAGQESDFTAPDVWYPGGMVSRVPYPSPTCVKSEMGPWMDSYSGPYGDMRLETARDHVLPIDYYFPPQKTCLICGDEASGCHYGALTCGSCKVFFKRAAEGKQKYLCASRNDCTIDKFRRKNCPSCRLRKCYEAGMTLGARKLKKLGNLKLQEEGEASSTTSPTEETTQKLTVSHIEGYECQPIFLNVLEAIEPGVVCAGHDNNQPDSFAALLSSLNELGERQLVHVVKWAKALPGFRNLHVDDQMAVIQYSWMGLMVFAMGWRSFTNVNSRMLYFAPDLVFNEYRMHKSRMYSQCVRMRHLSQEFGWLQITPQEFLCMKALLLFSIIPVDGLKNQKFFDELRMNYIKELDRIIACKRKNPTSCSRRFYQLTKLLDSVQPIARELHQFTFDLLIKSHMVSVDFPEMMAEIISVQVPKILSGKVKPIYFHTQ

This test addresses Androgen Receptor/SRC-1 Co-activator, AR (gene 367) (UniProt P10275). In words: OT_AR_ARSRC1_0480: Odyssey Thera (OT) 8-hour HEK293T Protein-Complementation Assay for Androgen Receptor/SRC-1 Co-activator (AID 2283354).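 Note: hits raise the complementation signal above DMSO so AC50 marks enhancers.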 Here is the method:
OT_AR_ARSRC1_0480 is a cell-based, single-readout assay that uses HEK293T, a human kidney cell line, with measurements taken at 8 hours after chemical dosing in a 384-well plate.OT_AR_ARSRC1_0480 is one of one assay component(s) measured or calculated from the OT_AR_ARSRC1_0480 assay. It is designed to make measurements of protein fragment complementation, a form of binding reporter, as detected with fluorescence intensity signals by Protein-fragment Complementation technology.Data from the assay component OT_AR_ARSRC1_0480 was analyzed into 1 assay endpoint. This assay endpoint, OT_AR_ARSRC1_0480, was analyzed in the positive analysis fitting direction relative to DMSO as the negative control and baseline of activity. Using a type of binding reporter, measures of receptor for gain-of-signal activity can be used to understand the binding at the pathway-level as they relate to the gene AR. Furthermore, this assay endpoint can be referred to as a primary readout, because the performed assay has only produced 1 assay endpoint. To generalize the intended target to other relatable targets, this assay endpoint is annotated to the nuclear receptor intended target family, where the subfamily is steroidal.
Protein-fragment complementation assay, or PCA, is a method for the identification and quantification of protein-protein interactions. In the PCA, the proteins of interest ("bait" and "prey") are each covalently linked to fragments of a third protein (e.g. DHFR, which acts as a "reporter"). Interaction between the bait and the prey proteins brings the fragments of the reporter protein in close proximity to allow them to form a functional reporter protein whose activity can be measured. The OT AR / SRC-1 assay assessed androgen receptor chemical interactions using a rapidly maturing, intensely fluorescent mutant of YFP known as Venus, rationally dissected into two separate fragments. […] Fusion constructs were transfected into HEK293T cells with a (Gly4Ser)2 linker between the AR/SRC-1 and YFP fragment genes to facilitate complementation when interacting proteins bring fragments into close proximity. The construct is stably expressed in HEK293T cells. […] Images were acquired on an Evotec Opera at 2 wavelengths (488 and 635nm), and the ratio of fluorescence in the nucleus relative to fluorescence in the cytoplasm (N/C Ratio) in the 488nm channel was calculated for a minimum of 400 cells per image. Both agonists and antagonists of the AR receptor induce nuclear translocation to varying degrees. […] The OT AR/SRC-1 assay was also run for 16 hours (see description for OT_AR_ARSRC1_0960).
For `CCCCCCc1ccc(N)cc1`, the molecule was called inactive. The value for `COc1cc([N+](=O)[O-])ccc1N` was “inactive”; that for `CN(C)CCOC(c1ccccc1)c1ccccc1` was “inactive”; that for `O=C(c1ccccc1)c1ccccc1` was “inactive”. As to `CC(O)COc1ccccc1` (stereo not drawn), the call was inactive. The value for `CCCCCCC(C)(C)C(=O)O` was “inactive”; that for `CC(=O)Nc1ccc(O)cc1` was “inactive”; that for `Cc1cc(C(=C2C=CC(=Nc3ccc(S(=O)(=O)O)cc3)C=C2)c2ccc(Nc3ccc(S(=O)(=O)O)cc3)cc2)cc(S(=O)(=O)O)c1N` was “inactive”. For the molecule `CCCCCCCCCC=CCC1CC(=O)OC1=O` (stereo not drawn), the result was inactive.

On to `CN(Cc1cnc2nc(N)nc(N)c2n1)c1ccc(C(=O)N[C@@H](CCC(=O)O)C(=O)O)cc1`, for which the outcome was inactive. With `CC(C)[C@@H]1CC[C@@H](C)C[C@H]1O`, the molecule was called inactive.

With `CCCCc1ccc2ccccc2c1S(=O)(=O)O`, the result was inactive. As for `NC(=NCCCCCCN=C(N)/N=C(\N)Nc1ccc(Cl)cc1)/N=C(\N)Nc1ccc(Cl)cc1`, the outcome was inactive.
